Experimental data: PubChem BioAssay (NCI)
Compounds without any hit were thinned out: in the full panel of roughly 83,000, 20% have a hit.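 Negative percent growth values reflect cell death: -40 means 40% of the cells present at the start died, and -100 means all died.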 The source made the active and inactive calls. Rule for the calls: active = growth percent below 10; inactive = the rest.

Key:
Assay in all cases: NCI-60 one-dose screen, 48 h (100 = growth as untreated, 0 = no growth, -100 = all killed)
Conditions in all cases: 10 µM unless noted
NCI-H23 lung = system: NCI-H23 lung
NCI-H322M lung = system: NCI-H322M lung
HOP-62 NSCLC = system: HOP-62 NSCLC
NCI-H460 lung = system: NCI-H460 lung
HOP-92 NSCLC = system: HOP-92 NSCLC
NCI-H522 lung = system: NCI-H522 lung
A549/ATCC NSCLC = system: A549/ATCC NSCLC
786-0 renal = system: 786-0 renal
DU-145 prostate = system: DU-145 prostate
K-562 leukemia = system: K-562 leukemia
MALME-3M melanoma = system: MALME-3M melanoma
MDA-MB-231 breast = system: MDA-MB-231 breast
RXF 393 renal = system: RXF 393 renal
SF-268 CNS = system: SF-268 CNS
SF-295 CNS = system: SF-295 CNS
SF-539 CNS = system: SF-539 CNS
UACC-257 melanoma = system: UACC-257 melanoma
M14 melanoma = system: M14 melanoma
HCT-15 colon = system: HCT-15 colon
COLO 205 colon = system: COLO 205 colon

Measured: growth

COc1ccc(Cn2cc(Cn3c(=O)c(-c4nc5ccccc5[nH]4)cc4ccccc43)nn2)c(OC)c1OC
active: NCI-H23 lung 4.71% | HOP-62 NSCLC 9.29% | NCI-H460 lung 1.94% | HOP-92 NSCLC -2.19% | NCI-H522 lung -1.1% | A549/ATCC NSCLC 9.33% | 786-0 renal -50.1% | DU-145 prostate -59.6% | K-562 leukemia 9.91% | MDA-MB-231 breast 1.9% | RXF 393 renal -28.4% | SF-268 CNS 2.39% | SF-295 CNS 1.99% | SF-539 CNS -28.6% | M14 melanoma -50.3%
inactive: NCI-H322M lung 18% | MALME-3M melanoma 24.6% | UACC-257 melanoma 46.9% | HCT-15 colon 11.1%

O=C1C(=O)c2c(ccc3ccccc23)-c2ccccc21
inactive: NCI-H322M lung 50.5% | A549/ATCC NSCLC 24.1% | COLO 205 colon 52% | RXF 393 renal 22% | SF-295 CNS 109%
active: NCI-H23 lung -48.4% | HOP-62 NSCLC 9.44% | NCI-H460 lung 3.58% | HOP-92 NSCLC -20.6% | NCI-H522 lung -77.4% | 786-0 renal -6.68% | K-562 leukemia 8.29% | MALME-3M melanoma -83.8% | MDA-MB-231 breast -7.61% | SF-268 CNS 1.97% | SF-539 CNS -53.5% | UACC-257 melanoma -37.4% | M14 melanoma -44.6% | HCT-15 colon -27.6%

COc1ccc(-c2nc(-c3ccccc3)c(-c3ccccc3)[nH]2)cc1OC1CCCCC1
inactive: NCI-H23 lung 89% | NCI-H322M lung 84.9% | HOP-62 NSCLC 105% | NCI-H460 lung 88.3% | HOP-92 NSCLC 69.6% | NCI-H522 lung 88.3% | A549/ATCC NSCLC 85.5% | 786-0 renal 102% | DU-145 prostate 99.7% | K-562 leukemia 81.4% | MALME-3M melanoma 73% | MDA-MB-231 breast 67% | RXF 393 renal 105% | SF-268 CNS 84.4% | SF-295 CNS 80.9% | SF-539 CNS 102% | UACC-257 melanoma 93.8% | M14 melanoma 92.2% | HCT-15 colon 93.4%

Cc1ccc(C2CC(c3ccc(Nc4nc(NCCO)nc(Nc5ccc(Cl)cc5)n4)cc3)=NN2c2cc(Cl)cc(Cl)c2)cc1 (configuration not stated)
inactive: NCI-H23 lung 92.5% | NCI-H322M lung 85% | HOP-62 NSCLC 82.8% | NCI-H460 lung 98.9% | HOP-92 NSCLC 101% | NCI-H522 lung 104% | A549/ATCC NSCLC 94.2% | 786-0 renal 102% | DU-145 prostate 112% | K-562 leukemia 99.9% | MALME-3M melanoma 102% | MDA-MB-231 breast 91.3% | RXF 393 renal 88.6% | SF-268 CNS 79.7% | SF-295 CNS 100% | SF-539 CNS 92.4% | UACC-257 melanoma 101% | M14 melanoma 121% | HCT-15 colon 99.3%

O=C(Nc1ccccc1O)c1ccc(-c2ccc(Cl)cc2Cl)o1
inactive: NCI-H23 lung 85% | NCI-H322M lung 101% | HOP-62 NSCLC 93.7% | NCI-H460 lung 98.2% | HOP-92 NSCLC 80.4% | NCI-H522 lung 91.4% | A549/ATCC NSCLC 102% | 786-0 renal 88.2% | DU-145 prostate 91% | K-562 leukemia 47.1% | MALME-3M melanoma 71.4% | MDA-MB-231 breast 80.4% | RXF 393 renal 79.7% | SF-268 CNS 77.1% | SF-295 CNS 68.4% | SF-539 CNS 115% | UACC-257 melanoma 106% | M14 melanoma 90% | HCT-15 colon 95.9%

COc1ccc(/C=C/C(=O)c2ccc(Nc3nc(NCCO)nc(Nc4ccc(Cl)cc4)n3)cc2)cc1
inactive: NCI-H23 lung 89.6% | NCI-H322M lung 93.6% | HOP-62 NSCLC 87.8% | NCI-H460 lung 61.7% | HOP-92 NSCLC 86.7% | NCI-H522 lung 71.6% | A549/ATCC NSCLC 50.2% | 786-0 renal 63.9% | DU-145 prostate 71.4% | K-562 leukemia 62.3% | MALME-3M melanoma 97.2% | MDA-MB-231 breast 70% | RXF 393 renal 66.3% | SF-268 CNS 65.7% | SF-295 CNS 93.6% | SF-539 CNS 74.9% | UACC-257 melanoma 100% | M14 melanoma 67.9% | HCT-15 colon 38.2%

COc1ccc(C2C3=C(COC3=O)N(CCO)c3cc4c(cc32)OCCO4)cc1 (configuration not stated)
inactive: NCI-H23 lung 97.2% | NCI-H322M lung 125% | HOP-62 NSCLC 80.4% | NCI-H460 lung 77.4% | HOP-92 NSCLC 102% | NCI-H522 lung 58.2% | A549/ATCC NSCLC 76.6% | 786-0 renal 87.5% | DU-145 prostate 106% | K-562 leukemia 53.1% | MALME-3M melanoma 103% | MDA-MB-231 breast 91.2% | RXF 393 renal 75.5% | SF-268 CNS 86.5% | SF-295 CNS 55.8% | SF-539 CNS 83.1% | UACC-257 melanoma 69% | M14 melanoma 77.7% | HCT-15 colon 65.6%

COc1ccc(-c2nnc(COc3ccc(C(=O)/C=C/c4ccco4)cc3)o2)cc1
active: SF-295 CNS -2.9%
inactive: NCI-H23 lung 92.1% | NCI-H322M lung 86.6% | HOP-62 NSCLC 75.8% | NCI-H460 lung 78.5% | HOP-92 NSCLC 88.4% | NCI-H522 lung 91.8% | A549/ATCC NSCLC 87% | 786-0 renal 50.9% | DU-145 prostate 61.6% | K-562 leukemia 15.3% | MALME-3M melanoma 125% | MDA-MB-231 breast 90% | RXF 393 renal 65% | SF-268 CNS 58.1% | SF-539 CNS 55.9% | UACC-257 melanoma 105% | M14 melanoma 98.8% | HCT-15 colon 68.3%
